Screening data as filed in PubChem BioAssay.
Sampled rows, rich in hits. Any-hit rate of the full collection: about 11%.
Vaccinia Venus = vaccinia inhibition (Venus reporter); Vaccinia virus Venus reporter expression, fluorescence; Potency, µM (highest dose often 36.5 µM), inactives show top-dose activity change, negative = inhibition, usual class: inhibitors; 330,000 tested, 0.46% active; calls by dose curve; tested in A549 cells; also: % is scaled to controls: 0 for no effect and ±100 for the full control effect; nearly all actives have a fitted effect of over 30% in size
NS1 function inh = blocks influenza NS1 protein function. Potency, µM (highest dose often 46.1 µM), for the others: top-dose activity, positive = more growth. 270,000 tested, 0.4% active. AID 2326; calls by dose curve; also: actives are rising curves; nearly all actives have a fitted effect of over 50% in size
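S. cerevisiae expressing influenza A NS1, grown in glucose, washed, then diluted 1:100 into pH 6.0 -URA galactose medium with 23 nl compound. Growth recovery read as OD600; NS1-free strain serves as control.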
VACV mCherry inh = inhibitors of vaccinia virus infection (mCherry reporter signal); Vaccinia virus mCherry reporter infection, fluorescence; Potency, µM (top dose mostly 36.5 µM), for inactives: at the highest dose activity change, negative = inhibition, most hits filed as inhibitors; 310,000 tested, 0.63% active; calls by dose curve; tested in A549 cells; also: % is scaled to controls: 0 for no effect and ±100 for the full control effect; nearly all actives have a fitted effect of over 35% in size
Pf growth 48h = inhibits P. falciparum growth in the first generation, 48 h; 310,000 tested, 5.9% active; Potency, µM (top dose mostly 28.7 µM), for inactives: top-dose activity change, negative = inhibition, hits mostly inhibitors; P. falciparum luciferase growth in erythrocytes, 48 h; also: % is scaled to controls: 0 for no effect and ±100 for the full control effect
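Compounds are pin-transferred into medium, infected erythrocytes (2% hematocrit, 0.1% parasitemia final) are added, and plates sit one parasite generation at 37 C in 5% CO2. Detection reagent is then added and luminescence measured.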
HCV inh = HCV inhibition | Huh7.5.1 HCVcc-Cre infection, luciferase reporter, 44 h | Potency, µM (titrated, usually from 41.8 µM), inactives show at the highest dose activity change, negative = inhibition, hits mostly inhibitors | 340,000 tested, 3.4% active; also: % is scaled to controls: 0 for no effect and ±100 for the full control effect
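Antiviral activity was scored by luciferase reporter output from cells infected with HCVcc-Cre (~0.5 moi) in presence of compound, 44 h infection period, cells seeded 1,000/well 4 h prior.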
Pf growth 96h = P. falciparum growth inhibition at 96 hour, primary screen for plastid delayed-death inhibitors; P. falciparum luciferase reporter growth, 96 h; Potency, µM (series often up to 28.7 µM), for the others: top-dose activity change, negative = inhibition, most hits filed as inhibitors; 320,000 tested, 6.9% active; also: % is scaled to controls: 0 for no effect and ±100 for the full control effect
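Delayed-death screen, second-generation endpoint: infected erythrocytes, 2% hematocrit, 0.05% parasitemia final; 96 hours at 37 C, 5% CO2; luciferase detection reagent; luminescence decrease equals reduced growth.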
Numbers without * were called inactive; ! = not confirmed by another sample; [ ] = another dose, or the depositor's remark. Unless noted, calls follow the shape of the dose curve; as a rule, active = well fitted inhibition curve with a large enough effect; inconclusive = small, poorly fitted or top-dose-only effect, or another doubt; inactive = no such curve, though single readings can be large or run the other way. Potency is read from the fitted curve at half-maximal effect.

For COC(=O)[C@@]12CCCCN1[C@H](c1ccc(-c3ccc(C(C)=O)cc3)cc1)[C@H]1C(=O)N(C)C(=O)[C@H]12 the results were Vaccinia Venus inconclusive, VACV mCherry inh -15%, Pf growth 48h inconclusive, HCV inh 7% and Pf growth 96h -8%.
CCOc1ccc(NC(=O)CN2CCCN(Cc3cc(C)ccc3C)S2(=O)=O)cc1 was read as Vaccinia Venus -15% and VACV mCherry inh -19%.
For COc1ccc(NC2=NC(=S)N(c3ccc(C)cc3)C23CCCCC3)cc1 the results were Vaccinia Venus -9%, NS1 function inh 18%, VACV mCherry inh -1%, Pf growth 48h -5%, HCV inh -18% and Pf growth 96h inconclusive.
O=C(O)/C=C/c1cn(-c2ccccc2)nc1-c1ccc(-c2ccc([N+](=O)[O-])cc2)o1 was read as Vaccinia Venus -6%, NS1 function inh -1%, VACV mCherry inh inactive, Pf growth 48h 9%, HCV inh 4% and Pf growth 96h 6%.
O=C(C1CCCC1)N1CCC(CC2CC(c3ccc(Cl)cc3)=NO2)(C(=O)NCC2CCCCC2)CC1 (configuration not stated) was read as Vaccinia Venus -23%, NS1 function inh 24%, VACV mCherry inh -12%, Pf growth 48h inconclusive, HCV inh 6% and Pf growth 96h 1µM*.
For CN(C)S(=O)(=O)N1CCN(CC(=O)Nc2ccc(Br)cc2)CC1 the results were NS1 function inh -5%, Pf growth 48h -10%, HCV inh 0% and Pf growth 96h 5.2µM*.
`CC(OC(=O)c1ccccc1NS(=O)(=O)c1cccc(C(F)(F)F)c1)C(=O)N(C)Cc1ccccc1` (configuration not stated) gave Vaccinia Venus -15%, NS1 function inh 25%, VACV mCherry inh -8%, Pf growth 48h inconclusive, HCV inh inconclusive and Pf growth 96h 10µM*.
`COc1ccc(N=C/C=C2/C=C(c3ccccc3)OC(C)(C)O2)cc1` gave Vaccinia Venus -6%, NS1 function inh -7%, VACV mCherry inh inactive, Pf growth 48h inconclusive, HCV inh 17% and Pf growth 96h 10%.
Screening Cc1cccn2c(=O)c(/C=C(\C#N)S(=O)(=O)c3ccccc3)c(N3CCCCC3)nc12 returned NS1 function inh 5%, Pf growth 48h inconclusive, HCV inh inconclusive and Pf growth 96h inconclusive.
For COC(=O)[C@@]12CCCN1[C@H](c1ccc(-c3ccccc3)cc1)[C@H]1C(=O)N(C)C(=O)[C@H]12 the results were Vaccinia Venus -19%, VACV mCherry inh inactive, Pf growth 48h 10µM*, HCV inh -4% and Pf growth 96h inconclusive.
COc1ccccc1-n1cnc2cc(NS(=O)(=O)c3ccc(Br)cc3)ccc21 was read as NS1 function inh inconclusive, HCV inh inconclusive and Pf growth 96h 5.2µM*.
Screening Cc1ccc(NC(=O)c2ccc(NC(=O)c3ccccc3)cc2)cc1C returned Vaccinia Venus 10µM*, NS1 function inh -72%, VACV mCherry inh inconclusive, Pf growth 48h 25% and Pf growth 96h 1.2µM*.
Cc1ccc(C)c(N2CCN(CCCNc3ncnc4onc(-c5ccc(Cl)cc5)c34)CC2)c1 was read as Vaccinia Venus -17% and VACV mCherry inh inactive.
`COC(=O)C1=CCCN(C)C1` gave Vaccinia Venus -4%, NS1 function inh -3%, VACV mCherry inh -12%, Pf growth 48h 1%, HCV inh -2% and Pf growth 96h inconclusive.
Screening COc1cc(C(=O)NC(c2ccccc2)c2ccccc2)cc(Cl)c1OC returned Vaccinia Venus -5%, NS1 function inh 11%, VACV mCherry inh -14%, Pf growth 48h 19%, HCV inh 5% and Pf growth 96h 0%.
`CC(=O)O[C@@]12CO[C@@H]1C[C@@H](O)[C@@]1(C)C(=O)[C@H](O)C3=C(C)[C@@H](OC(=O)[C@H](O)[C@@H](NC(=O)c4ccccc4)c4ccccc4)C[C@@](O)([C@@H](OC(=O)c4ccccc4)C12)C3(C)C` (some centres not stated) gave Vaccinia Venus -21%, NS1 function inh -10%, VACV mCherry inh inconclusive, Pf growth 48h inconclusive, HCV inh 0.32µM* and Pf growth 96h 0.046µM*.
`CN1c2ccc([N+](=O)[O-])cc2N(C)C1(C)c1ccccc1` (configuration not stated) gave Vaccinia Venus -8%, NS1 function inh 12%, VACV mCherry inh inconclusive, Pf growth 48h 12µM*, HCV inh inconclusive and Pf growth 96h inactive.
`N/C(=N\OC(=O)COc1cc(Cl)c(Cl)cc1Cl)c1ccccn1` gave Vaccinia Venus -6%, VACV mCherry inh inactive, Pf growth 48h 494%, HCV inh -18% and Pf growth 96h 7%.
`COc1ccc(Cl)cc1NC(=S)N(CCCN1CCOCC1)Cc1cn(C)c2ccccc12` gave Vaccinia Venus inconclusive, NS1 function inh -14%, VACV mCherry inh inconclusive, Pf growth 48h inconclusive, HCV inh 10µM* and Pf growth 96h 13%.
`CCn1c(SCC(=O)OC)nc2cc(S(=O)(=O)N3CCOCC3)ccc21` gave Vaccinia Venus -6%, VACV mCherry inh -15%, Pf growth 48h -14%, HCV inh 19% and Pf growth 96h -10%.
COc1cccc2cc(C(=O)Oc3ccccc3)c(=O)oc12 was read as NS1 function inh -8%, Pf growth 48h 6%, HCV inh 7% and Pf growth 96h 13µM*.
Screening CCn1c(Cc2ccccc2)nnc1SCC(=O)Nc1ccccc1N1CCOCC1 returned NS1 function inh -3%, Pf growth 48h inconclusive, HCV inh -4% and Pf growth 96h 3.3µM*.
Screening CCN(CC)S(=O)(=O)c1cccc(C(=O)Nc2cc3oc4ccccc4c3cc2OC)c1 returned Vaccinia Venus -5%, NS1 function inh 0%, VACV mCherry inh inactive, Pf growth 48h -23%, HCV inh inconclusive and Pf growth 96h inconclusive.
O=C(O)[C@H]1Cc2ccccc2CN1S(=O)(=O)c1ccc(F)cc1 was read as NS1 function inh -3%, Pf growth 48h 45%, HCV inh 18% and Pf growth 96h 22%.
`CC(C)CCNc1nc(-c2ccco2)c2c(c1C#N)CCCC2` gave Vaccinia Venus -11%, NS1 function inh 9%, VACV mCherry inh -5%, HCV inh -4% and Pf growth 96h 13µM*.
